From PMC5540273 (PLoS ONE, 2017) come the findings set out here.

Some test systems named below: CDC2L2; CDK2; CDK3; CDK4-cyclinD1; CDK4-cyclinD3; CDK4; CDK5; CDK7; CDK8; CDK9; CDKL1; CDKL2; CDKL3; CDKL5; CHEK1; CHEK2; CIT; CLK1.
Common to all, as to conditions: concentration: 1 μM,replicates: in singlicate; n = 1
A further experiment relates to T1, CDC2L5.
T1 construct: gene CDK13

The next experiment concerns T2, CDK11.
T2 construct: gene CDK19

The structures appear in SMILES notation.
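Also: KINOMEscan kinase panel screen.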

Consider `COc1cc2c(Nc3ccc(NC(=O)c4ccccc4)cc3)ncnc2cc1OCCCN1CCOCC1` [GSK301329], for which the “%Inh” value turned out to be 7% in the experiment with CDC2L2; 0% with CDC2L5; 0% in the experiment on CDK11; 0% in the experiment on CDK2; 2% in the experiment on CDK3; 0% in the experiment on CDK4-cyclinD1. In addition, the “%Inh” value amounted to 0% with CDK4-cyclinD3; 7% with CDK4; 0% in the experiment with CDK5; 24% in the experiment with CDK7; 0% in the experiment with CDK8; 0% with CDK9. Also, the “%Inh” value in the experiment with CDKL1 was determined as 23%; with CDKL2, 30%; in the experiment with CDKL3 it was 0%; in the experiment with CDKL5, 0%; with CHEK1, 0%; in the experiment with CHEK2, 58%. Moreover, the results for the “%Inh” value in the experiment on CIT and in the experiment with CLK1 were 9% and 10%, respectively.
Consider `Cn1ccc2ncnc(Oc3ccc(NC(=O)Nc4cccc(C(F)(F)F)c4)c(Cl)c3)c21`, for which the “%Inh” value in the experiment with CDC2L2 is 5%; in the experiment on CDC2L5, 0%; in the experiment with CDK11, 99.8%; in the experiment with CDK2, 0%; in the experiment on CDK3, 5%; in the experiment with CDK4-cyclinD1, 8%. Moreover, the “%Inh” value in the experiment with CDK4-cyclinD3 is given as 0%; with CDK4 it was 0%; with CDK5, 0%; in the experiment with CDK7 it was 2%; with CDK8, 95.9%; in the experiment on CDK9 it was 2%. Moreover, the “%Inh” value with CDKL1 stood at 29%; in the experiment with CDKL2, 8%; with CDKL3 it was 6%; in the experiment with CDKL5, 0%; in the experiment on CHEK1 it was 0%; with CHEK2, 0%. The “%Inh” value in the experiment with CIT is reported as 57%; in the experiment on CLK1, 0%.
On to `CNC(=O)c1ccccc1Nc1nc(Nc2cccc(CS(C)(=O)=O)c2)ncc1C.O=CO` [GSK1520489], for which the “%Inh” value with CDC2L2 was determined as 0%; in the experiment on CDC2L5, 0%; in the experiment on CDK11, 0%; in the experiment on CDK2 it was 16%; in the experiment on CDK3, 36%; in the experiment on CDK4-cyclinD1, 0%. Further, the “%Inh” value in the experiment with CDK4-cyclinD3 is recorded as 19%; in the experiment on CDK4, 30%; with CDK5 it was 0%; in the experiment on CDK7 it was 89%; with CDK8, 4%; with CDK9 it was 0%. For the same molecule, the “%Inh” value in the experiment with CDKL1 was found to be 28%; in the experiment on CDKL2, 52%; with CDKL3 it was 0%; in the experiment with CDKL5, 0%; with CHEK1 it was 16%; in the experiment with CHEK2 it was 86%. In addition, the “%Inh” value was determined as 45% in the experiment on CIT and 99.3% in the experiment on CLK1.
With `CCCC(=O)Nc1n[nH]c2ncccc12` [SB-601436], the “%Inh” value is given as 0% in the experiment on CDC2L2; 0% with CDC2L5; 0% in the experiment with CDK11; 0% in the experiment on CDK2; 1% in the experiment with CDK3; 0% in the experiment with CDK4-cyclinD1. Besides, the “%Inh” value in the experiment on CDK4-cyclinD3, in the experiment on CDK4, in the experiment with CDK5, with CDK7, with CDK8 and with CDK9 was 0% throughout. For the same molecule, the “%Inh” value in the experiment on CDKL1, with CDKL2, with CDKL3, with CDKL5, in the experiment on CHEK1 and in the experiment with CHEK2 was 0% throughout. Further, the figures for the “%Inh” value in the experiment on CIT and in the experiment on CLK1 were 0% and 2%, respectively.
For `O=C(Nc1ccc(Oc2ccc3nc(NC(=O)C4CC4)cn3n2)c(F)c1)c1cccn(-c2ccccc2)c1=O`, the “%Inh” value with CDC2L2 is listed as 6%; with CDC2L5 it was 0%; in the experiment on CDK11, 28%; in the experiment on CDK2 it was 0%; in the experiment with CDK3, 39%; in the experiment with CDK4-cyclinD1 it was 0%. Moreover, the “%Inh” value was determined as 0% in the experiment on CDK4-cyclinD3; 0% in the experiment on CDK4; 0% with CDK5; 0% with CDK7; 63% in the experiment on CDK8; 6% in the experiment with CDK9. Further, the “%Inh” value is 45% in the experiment on CDKL1; 74% in the experiment with CDKL2; 25% with CDKL3; 0% in the experiment with CDKL5; 0% with CHEK1; 0% with CHEK2. The “%Inh” value in the experiment with CIT turned out to be 30%; in the experiment with CLK1, 1%.
For the molecule `CS(=O)(=O)c1cccc(CNc2nc(Nc3ccc4c(c3)[C@@H]3C[C@@H]4CNC3=O)ncc2C(F)(F)F)c1`, the “%Inh” value with CDC2L2 worked out at 0%; with CDC2L5, 2%; in the experiment on CDK11 it was 0%; in the experiment with CDK2, 46%; with CDK3, 33%; in the experiment on CDK4-cyclinD1, 97.1%. The “%Inh” value in the experiment on CDK4-cyclinD3 is 96.4%; in the experiment on CDK4, 60%; with CDK5, 82%; with CDK7 it was 94%; with CDK8 it was 0%; in the experiment on CDK9, 27%. Also, the “%Inh” value with CDKL1 is given as 71%; in the experiment on CDKL2 it was 80%; with CDKL3, 2%; in the experiment on CDKL5, 0%; in the experiment with CHEK1, 0%; in the experiment with CHEK2, 17%. In addition, the “%Inh” value is reported as 51% with CIT and 81% in the experiment with CLK1.
As to `Cc1nnc(-c2ccc3occ(-c4ccc(S(C)=O)cc4)c3n2)o1` (centres unmarked), the “%Inh” value in the experiment with CDC2L2 is listed as 0%; in the experiment on CDC2L5, 0%; with CDK11 it was 0%; with CDK2 it was 6%; in the experiment with CDK3, 0%; with CDK4-cyclinD1 it was 0%. Moreover, the “%Inh” value in the experiment on CDK4-cyclinD3, in the experiment with CDK4, with CDK5, in the experiment on CDK7, with CDK8 and with CDK9 was 0% throughout. The “%Inh” value was 24% in the experiment with CDKL1; 0% with CDKL2; 0% in the experiment on CDKL3; 0% with CDKL5; 0% in the experiment with CHEK1; 1% in the experiment with CHEK2. Moreover, the “%Inh” value in the experiment with CIT and in the experiment with CLK1 was 0% each time.
For `CS(=O)c1ccc(-c2coc3ccc(-c4n[nH]c(=O)o4)cc23)cc1` (centres unmarked), the “%Inh” value in the experiment with CDC2L2 worked out at 0%; in the experiment with CDC2L5, 36%; in the experiment on CDK11 it was 96.9%; in the experiment on CDK2 it was 0%; with CDK3 it was 4%; in the experiment on CDK4-cyclinD1, 0%. The “%Inh” value was 0% in the experiment with CDK4-cyclinD3; 10% with CDK4; 0% in the experiment on CDK5; 38% in the experiment with CDK7; 91.1% with CDK8; 0% in the experiment on CDK9. Moreover, the “%Inh” value with CDKL1 is 10%; with CDKL2 it was 0%; in the experiment with CDKL3, 12%; in the experiment with CDKL5, 0%; in the experiment with CHEK1, 0%; in the experiment with CHEK2 it was 42%. Further, the “%Inh” value in the experiment on CIT is recorded as 0%; in the experiment on CLK1, 20%.
With `COC(=O)c1cccc(NC(=O)NC2CCN(c3ccnc(Nc4cc(OC)c(OC)c(OC)c4)n3)C2)c1` (centres unmarked) [GSK1379767], the “%Inh” value was 36% in the experiment with CDC2L2; 0% with CDC2L5; 24% with CDK11; 0% in the experiment on CDK2; 12% with CDK3; 27% in the experiment on CDK4-cyclinD1. For the same molecule, the “%Inh” value with CDK4-cyclinD3 is 0%; in the experiment with CDK4, 37%; with CDK5, 0%; with CDK7, 16%; in the experiment on CDK8 it was 56%; with CDK9, 1%. Besides, the “%Inh” value was determined as 14% with CDKL1; 67% in the experiment with CDKL2; 0% in the experiment on CDKL3; 0% in the experiment with CDKL5; 0% in the experiment with CHEK1; 58% in the experiment with CHEK2. Also, the entries for the “%Inh” value with CIT and in the experiment on CLK1 were 10% and 0%, respectively.
For `CN1CCN(CCCNc2nccc(-c3c(-c4ccc(F)cc4)nn4cc(C(N)=O)ccc34)n2)CC1` [GW622475], the “%Inh” value with CDC2L2 came to 17%; in the experiment with CDC2L5 it was 0%; in the experiment with CDK11 it was 40%; with CDK2, 0%; with CDK3, 18%; in the experiment with CDK4-cyclinD1, 0%. Further, the “%Inh” value in the experiment on CDK4-cyclinD3 was 0%; in the experiment on CDK4, 20%; with CDK5 it was 0%; in the experiment with CDK7 it was 0%; with CDK8, 19%; in the experiment with CDK9, 3%. Besides, the “%Inh” value is reported as 5% in the experiment on CDKL1; 31% in the experiment on CDKL2; 92.6% in the experiment on CDKL3; 0% in the experiment with CDKL5; 0% in the experiment with CHEK1; 1% in the experiment on CHEK2. Besides, the “%Inh” value with CIT came to 95.2%; in the experiment with CLK1, 19%.
